Experimental data published in PubChem BioAssay (NCI).
This is part of a sample that, as a whole, favours compounds with a hit. Of some 83,000 tested, about 20% had one in any assay.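 Note: values are percent growth. 100 is the growth of untreated cells, values between 100 and 0 indicate rising inhibition; between -100 and 0 indicates cell death.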 Unmarked numbers belong to inactive results. Activity calls are given as the source filed them. Rule for the calls: active = growth percent below 10; inactive = the rest.

Assays:
Experiment in all cases: NCI-60 one-dose screen, 48 h (100 = growth as untreated, 0 = no growth, -100 = all killed)
Conditions in all cases: 10 µM unless noted
SR leukemia = test system: SR leukemia
RPMI-8226 leukemia = test system: RPMI-8226 leukemia
OVCAR-8 ovarian = test system: OVCAR-8 ovarian
OVCAR-5 ovarian = test system: OVCAR-5 ovarian
OVCAR-4 ovarian = test system: OVCAR-4 ovarian
SK-OV-3 ovarian = test system: SK-OV-3 ovarian
IGROV1 ovarian = test system: IGROV1 ovarian
OVCAR-3 ovarian = test system: OVCAR-3 ovarian
HS 578T breast = test system: HS 578T breast
NCI/ADR-RES ovarian = test system: NCI/ADR-RES ovarian
T-47D breast = test system: T-47D breast
BT-549 breast = test system: BT-549 breast
MDA-MB-435 melanoma = test system: MDA-MB-435 melanoma
SW-620 colon = test system: SW-620 colon
MCF7 breast = test system: MCF7 breast
HCT-116 colon = test system: HCT-116 colon
HCC-2998 colon = test system: HCC-2998 colon
KM12 colon = test system: KM12 colon

Structure (SMILES) | growth (SR leukemia) | growth (RPMI-8226 leukemia) | growth (OVCAR-8 ovarian) [%] | growth (OVCAR-5 ovarian) [%] | growth (OVCAR-4 ovarian) | growth (SK-OV-3 ovarian) [%] | growth (IGROV1 ovarian) | growth (OVCAR-3 ovarian) | growth (HS 578T breast) [%] | growth (NCI/ADR-RES ovarian) | growth (T-47D breast) | growth (BT-549 breast) | growth (MDA-MB-435 melanoma) | growth (SW-620 colon) | growth (MCF7 breast) | growth (HCT-116 colon) | growth (HCC-2998 colon) [%] | growth (KM12 colon) [%]
C=CCn1c2ccccc2c2c3c(c4c5ccccc5n(CC=C)c4c21)C(=O)N(O)C3=O | 7.52% (active) | 24.4% | 22.9 | 86.4 | 45.8% | 33.9 | -15.6% (active) | 33.2% | 77.2 | 2.91% (active) | 13% | 45% | 42.7% | 54.9% | 13% | 22.3% | 36.5 | 26.4
C=C[C@@H]1C[C@@H]2Cc3cc(F)ccc3N1O2 | 32% | 94.1% | 114 | 97 | 104% | 113 | 122% | 113% | 106 | 102% | 111% | 124% | 98.7% | 112% | 100% | 112% | 95.3 | 108
Cc1nc2c3c(ncn2n1)Oc1c(c(=O)[nH]c2ccccc12)C3c1ccc(Cl)cc1 (stereo unspecified) | 100% | 86.2% | 97.3 | 101 | 97% | 116 | 89.3% | 99.2% | 99.7 | 94.7% | 86% | -52.7% (active) | 102% | 95.4% | 91.6% | 88.8% | 102 | 99.2
COc1ccc(/C=C2\Oc3cc(OCCCN4CCCC4)ccc3C2=O)cc1 | -28.4% (active) | 86.9% | 95.9 | 92.9 | 90.1% | 106 | 88.4% | 94.3% | 89.3 | 96.2% | 94% | 95.5% | 97.6% | 77.1% | 69.8% | 55.7% | 91.3 | 82.7
COc1cc(NC(=O)SC2=NCCS2)cc(OC)c1 | 93.9% | 63.2% | 98.7 | 97.7 | 98% | 98 | 139% | 113% | 99.7 | 99% | 87.2% | 95.4% | 113% | 95.8% | 94.1% | 108% | 114 | 106
CCN(CC)CCOc1ccc(Cl)c(C)c1 | 92.3% | 99.9% | 104 | 101 | 117% | 98.1 | 99.6% | 95.1% | 103 | 102% | 104% | 112% | 106% | 106% | 96.2% | 98.5% | 90.6 | 105
O=C1CS/C(=N\Nc2cc(=O)[nH]c3ccccc23)N1c1ccccc1 | 77.9% | 88.4% | 94 | 95.6 | 97% | 107 | 89.1% | 99.8% | 97.1 | 91.3% | 89.6% | 95.3% | 82.9% | 92.9% | 92% | 89.7% | 96 | 98.8
C=C1CC2(OC1=O)C(=O)N(CCCN1C(=O)C3(CC(=C)C(=O)O3)c3ccccc31)c1ccccc12 (stereo unspecified) | 3.74% (active) | -33.3% (active) | 11.6 | 21.9 | 25.2% | 111 | 35% | -13% (active) | 58.2 | 50% | 4.15% (active) | 33.5% | -17.1% (active) | -67.4% (active) | -18.9% (active) | -8.31% (active) | 86.2 | 72.9
C=C1c2nc3ccccc3n2C=C(c2ccc(Cl)cc2)N1Cc1ccccc1 | 23.7% | 35.3% | 75.6 | 99.9 | -8.06% (active) | 83.4 | 106% | 92.2% | 87 | 79.4% | 66% | 142% | 98.1% | 86.9% | 63% | 63% | 89.2 | 86.9
C=C1C(=O)O[C@H]2[C@H]1CC/C(Cn1cc(CNC(=O)/C=C/c3c[nH]c4ccccc34)nn1)=C\CC[C@@]1(C)O[C@@H]21 | 56.6% | 13% | 98.9 | 114 | 100% | 103 | 86.2% | 30.5% | 95.4 | 108% | 107% | 112% | 83.9% | 49.9% | 42% | 63.8% | 118 | 98
C=CCSc1n[nH]c(-c2cccs2)n1 | 91% | 103% | 102 | 98.2 | 107% | 110 | 15.8% | 115% | 101 | 102% | 94.8% | 99.5% | 106% | 102% | 101% | 98.6% | 117 | 111
CC(C)c1ccc2occ(C=C3C(=O)NC(=O)NC3=O)c(=O)c2c1 | 73.1% | 74.8% | 80.1 | 123 | 89.1% | 109 | 120% | 95.6% | 111 | 90.1% | 83.5% | 92.4% | 105% | 91.6% | 80.8% | 76.5% | 93.7 | 117
COc1cc(C(=O)/C=C/c2ccc3nc(-c4cc(F)cc(F)c4)sc3c2)cc(OC)c1OC | 103% | 90.7% | 104 | 97.1 | 107% | 94.5 | 96.6% | 112% | 93.1 | 98.7% | 102% | 95.3% | 106% | 104% | 97.5% | 87% | 93.1 | 108
Cc1cccc(/C=N/Nc2cc(C)c3cccc(C)c3n2)n1 | 47.2% | 60.8% | 83.3 | 94.3 | 90.2% | 115 | 96.7% | 102% | 108 | 84.5% | 83% | 91.4% | 96.3% | 94.7% | 48.4% | 65.1% | 108 | 97.5
Cn1c(=O)cc(NC(=O)CN2CCN(c3cc4c(cc3F)c(=O)c(C(=O)O)cn4C3CC3)CC2)[nH]c1=O | 103% | 97.3% | 98 | 95.9 | 96.9% | 112 | 101% | 99.5% | 103 | 98.1% | 107% | 105% | 101% | 99.3% | 94.2% | 103% | 100 | 101
Cc1ccc(-c2csc(NC(=O)CCCCl)n2)cc1 | 84.4% | 82.7% | 106 | 94.6 | 90.7% | 105 | 95% | 101% | 105 | 101% | 77.2% | 98.1% | 103% | 107% | 90.7% | 98.6% | 103 | 95
Fc1ccc(-c2nc(-c3nc4ncccc4[nH]3)cc3c2[nH]c2ccccc23)cc1F | 76% | 45.7% | 66.6 | 93.5 | 60.2% | 111 | 62.3% | 82% | 96 | 61.4% | 51.7% | 84% | 66.1% | 102% | 38.7% | 30.3% | 100 | 71.9
